PubChem BioAssay (NCATS)
Records with an inconclusive call do not appear. The source made the active and inactive calls. The call rests on the fitted dose curve; in most records, active means well fitted inhibition curve with a large enough effect; inconclusive means small, poorly fitted or top-dose-only effect; inactive means flat fitted curve, though single readings scatter.

Tested on: astro (control astrocytes)
Assay: Drug repurposing screens with cells derived from glioblastoma tumor samples (AID 1345199); further: nearly all actives have a fitted effect of over 40% in size
Conditions: viability, ATP luminescence, 48 h; series mostly up to 45.9 µM
Procedure, shortened: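 Primary testing used CD133+ neurospheres from four GBM patients, seven concentrations, 48 h exposure and ATP-based viability; confirmation added three slower-growing patient lines.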
Potency means the concentration at half of the fitted maximal effect.

Row | SMILES | Potency
1 | N#CC1(N2CCCCC2)CCCCC1 | inactive
2 | COC(COC(N)=O)C1=C(N2CC2)C(=O)C(C)=C(N2CC2)C1=O (stereo not given) | 2.24 µM (active)
3 | CCCCCl | inactive
4 | [H+].[H+].[Hg+2].[O-]B([O-])[O-].[c-]1ccccc1 | 2.82 µM (active)
5 | C[N+]1(C)[C@@H]2CC[C@H]1CC(OC(=O)c1c[nH]c3ccccc13)C2 (stereo not given in full) | inactive
6 | O=c1c2ccccc2[se]n1-c1ccccc1 | 22.4 µM (active)
7 | CC(=O)OC1CN2CCC1CC2 (stereo not given) | inactive
8 | CC(=O)O[C@H]1C[C@H](O[C@H]2[C@@H](O)C[C@H](O[C@H]3[C@@H](O)C[C@H](OC4CC[C@@]5(C)[C@H](CC[C@@H]6[C@@H]5CC[C@]5(C)[C@@H](C7=CC(=O)OC7)CC[C@]65O)C4)O[C@@H]3C)O[C@@H]2C)O[C@H](C)[C@H]1O[C@@H]1O[C@H](CO)[C@@H](O)[C@H](O)[C@H]1O (stereo not given in full) | 0.251 µM (active)
9 | [Cl-].[Cl-].[Hg+2] | 7.94 µM (active)
10 | COC1=CC=C2[C@H]3Cc4ccc(OC)c5c4[C@@]2(CCN3C)[C@H]1O5 | inactive
11 | COc1ccc2c3c1O[C@H]1[C@@H](O)C=C[C@H]4[C@@H](C2)NCC[C@@]341 | inactive
12 | C[C@H]1CC[C@]2(NC1)O[C@H]1C[C@H]3[C@@H]4CC[C@H]5C[C@@H](O[C@@H]6O[C@H](CO)[C@H](O[C@@H]7O[C@H](CO)[C@@H](O)[C@H](O[C@@H]8OC[C@@H](O)[C@H](O)[C@H]8O)[C@H]7O[C@@H]7O[C@H](CO)[C@@H](O)[C@H](O)[C@H]7O)[C@H](O)[C@H]6O)CC[C@]5(C)[C@H]4CC[C@]3(C)[C@H]1[C@@H]2C | 3.16 µM (active)
13 | CC(=O)O[C@H]1C[C@H](O[C@H]2[C@@H](O)C[C@H](O[C@H]3[C@@H](O)C[C@H](O[C@H]4CC[C@@]5(C)[C@H](CC[C@@H]6[C@@H]5C[C@@H](O)[C@]5(C)[C@@H](C7=CC(=O)OC7)CC[C@]65O)C4)O[C@@H]3C)O[C@@H]2C)O[C@H](C)[C@H]1O[C@@H]1O[C@H](CO)[C@@H](O)[C@H](O)[C@H]1O | 0.282 µM (active)
14 | CC(C)Nc1ccc(Nc2ccccc2)cc1 | 22.4 µM (active)
15 | CCN(CC)CCO[C@H]1CC[C@@]2(C)C(=CC[C@@H]3[C@@H]2CC[C@]2(C)C(=O)CC[C@@H]32)C1 | inactive
16 | O=C1CN=C(c2ccccc2)c2cc(Cl)ccc2N1CC1CC1 | inactive
17 | CNC(=O)Oc1ccccc1C(=O)Nc1ccccc1 | 22.4 µM (active)
18 | CO[C@H]1[C@@H](O)C[C@H](O[C@H]2[C@@H](O)C[C@H](O[C@H]3[C@@H](O)C[C@H](O[C@H]4CC[C@@]5(C)[C@H](CC[C@@H]6[C@@H]5C[C@@H](O)[C@]5(C)[C@@H](C7=CC(=O)OC7)CC[C@]65O)C4)O[C@@H]3C)O[C@@H]2C)O[C@@H]1C | 0.282 µM (active)
19 | O=C1C=C2C=C[C@@H]3C[C@@]2(O1)[C@H]1CCCCN31 | 17.8 µM (active)
20 | C[C@]12CC[C@H](O)C[C@H]1CC[C@@H]1[C@@H]2CC[C@]2(C)[C@@H](c3ccc(=O)oc3)C[C@H]3O[C@]132 | 1.58 µM (active)
21 | Cc1cc(C)cc(C(=O)OC2C[C@H]3CC[C@@H](C2)N3C)c1 (stereo not given in full) | inactive
22 | CN1C2CCC1CC(OC(c1ccccc1)c1ccc(Cl)cc1)C2 (stereo not given) | 17.8 µM (active)
23 | C[C@@H](Cc1ccccc1)NCCC(c1ccccc1)c1ccccc1 | inactive
24 | CN1[C@H]2CC[C@@H]1[C@@H](C(=O)O)[C@@H](OC(=O)c1ccccc1)C2 | inactive
25 | O=C(C[C@@H]1NCCC[C@H]1O)Cn1cnc2cc(Br)c(Cl)cc2c1=O | inactive
